{"source": "PubChem BioAssay (EPA / NIEHS)", "note": "Records with an inconclusive call do not appear. Activity calls are given as the source filed them. How the source made its calls: active means hit-call score of the fitted dose curve at least 0.9, where 1 is the maximum; inconclusive means response in the unintended direction; inactive means score below 0.9."}
{"molecular_target": "chimpanzee Androgen Receptor (AR), AR (gene 747460) (UniProt O97775)", "sequence (O97775 whole entry, looked up)": "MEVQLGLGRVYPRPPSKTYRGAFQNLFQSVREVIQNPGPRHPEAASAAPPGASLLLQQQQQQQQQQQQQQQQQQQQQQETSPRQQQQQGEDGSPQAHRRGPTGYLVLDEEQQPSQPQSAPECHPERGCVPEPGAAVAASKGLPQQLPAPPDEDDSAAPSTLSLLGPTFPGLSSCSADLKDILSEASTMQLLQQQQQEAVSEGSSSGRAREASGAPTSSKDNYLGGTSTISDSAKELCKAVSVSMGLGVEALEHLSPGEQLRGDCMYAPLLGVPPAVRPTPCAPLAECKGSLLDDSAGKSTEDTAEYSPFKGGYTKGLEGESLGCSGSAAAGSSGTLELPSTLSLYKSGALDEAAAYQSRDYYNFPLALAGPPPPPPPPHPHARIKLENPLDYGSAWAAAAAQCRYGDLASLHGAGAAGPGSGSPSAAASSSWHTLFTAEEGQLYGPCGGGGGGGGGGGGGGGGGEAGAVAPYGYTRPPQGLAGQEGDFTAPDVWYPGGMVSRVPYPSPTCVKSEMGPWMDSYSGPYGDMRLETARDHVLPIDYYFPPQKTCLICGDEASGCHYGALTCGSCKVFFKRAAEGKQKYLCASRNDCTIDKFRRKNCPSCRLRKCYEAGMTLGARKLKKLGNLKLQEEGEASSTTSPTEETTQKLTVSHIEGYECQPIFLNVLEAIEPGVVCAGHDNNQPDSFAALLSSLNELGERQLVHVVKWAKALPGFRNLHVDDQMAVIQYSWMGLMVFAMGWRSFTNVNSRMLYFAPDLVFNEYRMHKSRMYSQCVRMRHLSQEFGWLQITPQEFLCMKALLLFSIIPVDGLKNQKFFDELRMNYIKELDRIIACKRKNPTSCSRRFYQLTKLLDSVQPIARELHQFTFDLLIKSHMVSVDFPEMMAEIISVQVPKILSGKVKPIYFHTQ", "assay": "NVS_NR_cAR: NovaScreen (NVS) Nuclear Receptor Binding Assay for chimpanzee Androgen Receptor (AR) (AID 2283346)", "how_it_was_run": "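Cell-free radioligand displacement using receptor protein extracted from Sf9/Sf21 cells; bound radioligand measured by scintillation counting 72 hours after chemical dosing. Loss of signal versus DMSO baseline indicates binding; primary screen single-concentration in duplicate at 25 uM, actives followed in concentration series.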"}
{"smiles": "O=C(O)c1cc(N=Nc2ccc(S(=O)(=O)Nc3ccccn3)cc2)ccc1O", "AC50": "5.35 µM (active)"}
{"smiles": "O=C(OC[C@H]1O[C@@H](OC(=O)c2cc(O)c(O)c(OC(=O)c3cc(O)c(O)c(O)c3)c2)[C@H](OC(=O)c2cc(O)c(O)c(OC(=O)c3cc(O)c(O)c(O)c3)c2)[C@@H](OC(=O)c2cc(O)c(O)c(OC(=O)c3cc(O)c(O)c(O)c3)c2)[C@@H]1OC(=O)c1cc(O)c(O)c(OC(=O)c2cc(O)c(O)c(O)c2)c1)c1cc(O)c(O)c(OC(=O)c2cc(O)c(O)c(O)c2)c1", "AC50": "0.472 µM (active)"}
{"smiles": "O=C(O)c1cccc(N(Cc2cccnc2)c2ccc(OC(F)F)c(OC(F)F)c2)c1", "AC50": "2.81 µM (active)"}
{"smiles": "CC[C@H](C)C(=O)O[C@H]1C[C@@H](C)C=C2C=C[C@H](C)[C@H](CC[C@@H]3C[C@@H](O)CC(=O)O3)[C@H]21", "AC50": "24.9 µM (active)"}
{"smiles": "CCCCCCc1ccc(O)cc1O", "outcome": "inactive"}
{"smiles": "COc1ccc2sc(C(=O)Nc3nnn[nH]3)c(OC(C)C)c2c1", "outcome": "inactive"}
{"smiles": "Nc1nc2ncc(CNc3ccc(C(=O)N[C@@H](CCC(=O)O)C(=O)O)cc3)nc2c(=O)[nH]1", "outcome": "inactive"}
{"smiles": "CC(C)=CCC/C(C)=C\\CO", "outcome": "inactive"}
{"smiles": "CC(C)=CCC/C(C)=C/CO", "outcome": "inactive"}
{"molecular_target": "Estrogen receptor (Homo sapiens) (UniProt P03372)", "sequence (P03372 whole entry, looked up, the tested form may be a part)": "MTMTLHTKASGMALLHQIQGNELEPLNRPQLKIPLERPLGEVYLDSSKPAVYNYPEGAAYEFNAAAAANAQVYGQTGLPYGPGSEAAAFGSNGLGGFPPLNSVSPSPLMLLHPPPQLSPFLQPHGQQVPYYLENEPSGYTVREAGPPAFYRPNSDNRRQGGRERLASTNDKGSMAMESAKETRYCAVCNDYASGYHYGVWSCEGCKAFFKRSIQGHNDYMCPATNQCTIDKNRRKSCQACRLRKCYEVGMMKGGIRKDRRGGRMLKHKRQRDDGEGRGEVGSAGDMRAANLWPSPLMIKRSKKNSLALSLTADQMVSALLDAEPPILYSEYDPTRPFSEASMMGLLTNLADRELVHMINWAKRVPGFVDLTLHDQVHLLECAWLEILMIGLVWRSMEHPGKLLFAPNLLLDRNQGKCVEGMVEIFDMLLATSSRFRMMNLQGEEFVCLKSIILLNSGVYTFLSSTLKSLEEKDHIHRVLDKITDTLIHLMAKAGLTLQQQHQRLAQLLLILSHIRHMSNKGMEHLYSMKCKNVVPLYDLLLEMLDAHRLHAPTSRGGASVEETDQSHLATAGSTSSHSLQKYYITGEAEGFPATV", "assay": "OT_ER_ERaERa_1440: Odyssey Thera (OT) 24-hour HEK293T Protein-Complementation Assay for Estrogen Receptor-alpha/-alpha Homodimer (AID 2283349);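 further: hits raise fluorescence above DMSO for agonists and antagonists alike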", "how_it_was_run": "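Stably transfected HEK293T; ERα LBD homodimer PCA. 24 h dosing, fluorescence intensity read, gain-of-signal vs DMSO.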"}
{"smiles": "O=C(O)c1cccc(Oc2ccccc2)c1", "outcome": "inactive"}
{"smiles": "CC(C)=CCCC(C)CCO", "note": "(stereo not drawn)", "outcome": "inactive"}
{"smiles": "CC(C)=CCCC(C)=CC=O", "outcome": "inactive"}
{"smiles": "Cc1ccc(N)cc1O", "outcome": "inactive"}
{"smiles": "CC[C@H](C)C(=O)O[C@H]1C[C@@H](C)C=C2C=C[C@H](C)[C@H](CC[C@@H]3C[C@@H](O)CC(=O)O3)[C@H]21", "outcome": "inactive"}
{"smiles": "CC(C)CCO", "outcome": "inactive"}
{"smiles": "C=CC(=C)CCC=C(C)C", "outcome": "inactive"}
{"smiles": "COc1ccc2sc(C(=O)Nc3nnn[nH]3)c(OC(C)C)c2c1", "outcome": "inactive"}
{"smiles": "C=CCCCCCCCCC(=O)O", "outcome": "inactive"}
{"smiles": "O=c1n(CC2CO2)c(=O)n(CC2CO2)c(=O)n1CC1CO1", "note": "(stereo not drawn)", "outcome": "inactive"}
{"smiles": "Cn1cnc([N+](=O)[O-])c1Sc1ncnc2nc[nH]c12", "outcome": "inactive"}
{"smiles": "O=C(NS(=O)(=O)/C=C/c1ccccc1)c1ccc(F)cc1Cl", "outcome": "inactive"}
{"smiles": "COC(=O)c1c(Cl)c(Cl)c(C(=O)OC)c(Cl)c1Cl", "outcome": "inactive"}
{"smiles": "Cn1c(=O)cc(Oc2ccc(F)cc2F)c2cnc(NCC(C)(C)O)nc21", "AC50": "50 µM (active)"}
{"smiles": "CCCCCCCCO", "outcome": "inactive"}
{"smiles": "CCCCC(CC)COC(=O)CCCCCCCCC(=O)OCC(CC)CCCC", "note": "(stereo not drawn)", "AC50": "12.1 µM (active)"}
{"smiles": "CCC(C)(C)C(=O)O[C@H]1C[C@@H](C)C=C2C=C[C@H](C)[C@H](CC[C@@H]3C[C@@H](O)CC(=O)O3)[C@H]21", "outcome": "inactive"}
{"smiles": "COC(=O)CC(=O)OC", "outcome": "inactive"}
{"smiles": "Cc1ccc(S(=O)(=O)O)cc1C", "outcome": "inactive"}
